The whole screen tested about 5,500 compounds, of which about 2,000 (36%) were called active. Not shown: some 18% with an inconclusive outcome. Cut-off read from the data, not from the text of the source: active = normalized growth mostly below about 0.91 (no sharp cut-off); inconclusive = no clear call, values can overlap the other calls; inactive = mostly above about 0.92. The list shows a part of the results.
Test: chemical genetic growth profiling, strain panel (AID 1159580);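 note: tested at 20 µM; growth read once vehicle control cultures reached saturation at 30 °C; 1 = growth at the plate median or of vehicle wells; lower values mean less growth of the strain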
Conditions: growth OD

Measured: normalized growth

CC(C)CC(N(C)C)C1(c2ccc(Cl)cc2)CCC1 (configuration not stated)
inactive: S. cerevisiae deletion strains, locus YJR075W, strain HOC1, stronger effect = lower value 0.995 | S. cerevisiae deletion strains, locus YKL009W, strain mrt4, stronger effect = lower value 1.03 | S. cerevisiae deletion strains, locus YKL068W, stronger effect = lower value 1.01 | S. cerevisiae deletion strains, locus YKL085W, strain MDH1 (second series), stronger effect = lower value 1.01 | S. cerevisiae deletion strains, locus YKL085W, strain MDH1, stronger effect = lower value 1.01 | S. cerevisiae deletion strains, locus YKL160W, strain elf1, stronger effect = lower value 1.02 | S. cerevisiae deletion strains, locus YKL190W, strain CNB1, stronger effect = lower value 0.997 | S. cerevisiae deletion strains, locus YKR001C, strain vps1, stronger effect = lower value 1.02 | S. cerevisiae deletion strains, locus YKR026C, strain gcn3, stronger effect = lower value 1.01 | S. cerevisiae deletion strains, locus YKR091W, strain srl3, stronger effect = lower value 1.01 | S. cerevisiae deletion strains, locus YLL001W, strain dnm1, stronger effect = lower value 1.01 | S. cerevisiae deletion strains, locus YLL026W, stronger effect = lower value 1.01 | S. cerevisiae deletion strains, locus YLL041C, strain sdh2, stronger effect = lower value 1 | S. cerevisiae deletion strains, locus YLR027C, strain aat2, stronger effect = lower value 1.02 | S. cerevisiae deletion strains, locus YLR039C, strain RIC1, stronger effect = lower value 1.13 | S. cerevisiae deletion strains, locus YLR058C, strain SHM2, stronger effect = lower value 1.01 | S. cerevisiae deletion strains, locus YLR102C, strain apc9, stronger effect = lower value 1.01 | S. cerevisiae deletion strains, locus YLR113W, strain HOG1, stronger effect = lower value 0.995 | S. cerevisiae deletion strains, locus YLR221C, strain rsa3, stronger effect = lower value 0.994 | S. cerevisiae deletion strains, locus YLR258W, strain gsy2, stronger effect = lower value 1 | S. cerevisiae deletion strains, locus YLR262C, strain YPT6 (second series), stronger effect = lower value 1.05 | S. cerevisiae deletion strains, locus YLR262C, strain YPT6, stronger effect = lower value 1.11 | S. cerevisiae deletion strains, locus YLR268W, strain sec22, stronger effect = lower value 1.02 | S. cerevisiae deletion strains, locus YLR320W, strain mms22, stronger effect = lower value 0.989 | S. cerevisiae deletion strains, locus YLR330W, strain CHS5, stronger effect = lower value 1 | S. cerevisiae deletion strains, locus YLR342W, strain FKS1 (second series), stronger effect = lower value 1.01 | S. cerevisiae deletion strains, locus YLR342W, strain FKS1, stronger effect = lower value 1.01 | S. cerevisiae deletion strains, locus YLR357W, strain rsc2, stronger effect = lower value 1.01 | S. cerevisiae deletion strains, locus YLR370C, strain arc18, stronger effect = lower value 1.01 | S. cerevisiae deletion strains, locus YLR371W, strain rom2, stronger effect = lower value 1.01 | S. cerevisiae deletion strains, locus YLR384C, strain iki3, stronger effect = lower value 1.02 | S. cerevisiae deletion strains, locus YLR418C, strain cdc73, stronger effect = lower value 1.05 | S. cerevisiae deletion strains, locus YML016C, strain PPZ1, stronger effect = lower value 1.02 | S. cerevisiae deletion strains, locus YML032C, strain rad52, stronger effect = lower value 1.02 | S. cerevisiae deletion strains, locus YML120C, strain ndi1, stronger effect = lower value 1.01 | S. cerevisiae deletion strains, locus YML124C, strain tub3, stronger effect = lower value 1.01 | S. cerevisiae deletion strains, locus YMR058W, strain fet3, stronger effect = lower value 1.01 | S. cerevisiae deletion strains, locus YMR078C, strain ctf18, stronger effect = lower value 1.02 | S. cerevisiae deletion strains, locus YMR125W, strain sto1, stronger effect = lower value 0.979 | S. cerevisiae deletion strains, locus YMR129W, stronger effect = lower value 1.01 | S. cerevisiae deletion strains, locus YMR205C, strain PFK2, stronger effect = lower value 1.01 | S. cerevisiae deletion strains, locus YMR223W, strain ubp8, stronger effect = lower value 1.01 | S. cerevisiae deletion strains, locus YMR231W, strain pep5, stronger effect = lower value 0.989 | S. cerevisiae deletion strains, locus YMR263W, strain SAP30, stronger effect = lower value 0.999 | S. cerevisiae deletion strains, locus YMR307W, strain GAS1, stronger effect = lower value 1.01 | S. cerevisiae deletion strains, locus YNL067W, strain RPL9B, stronger effect = lower value 0.992 | S. cerevisiae deletion strains, locus YNL071W, strain lat1, stronger effect = lower value 1.01 | S. cerevisiae deletion strains, locus YNL128W, strain TEP1, stronger effect = lower value 0.987 | S. cerevisiae deletion strains, locus YNL153C, strain GIM3, stronger effect = lower value 1.01 | S. cerevisiae deletion strains, locus YNL183C, strain NPR1, stronger effect = lower value 0.972 | S. cerevisiae deletion strains, locus YNL209W, strain ssb2, stronger effect = lower value 0.996 | S. cerevisiae deletion strains, locus YNL233W, strain BNI4, stronger effect = lower value 1.01 | S. cerevisiae deletion strains, locus YNL248C, strain rpa49, stronger effect = lower value 0.997 | S. cerevisiae deletion strains, locus YNL250W, strain rad50, stronger effect = lower value 1 | S. cerevisiae deletion strains, locus YNL271C, strain bni1, stronger effect = lower value 1.02 | S. cerevisiae deletion strains, locus YNL298W, strain CLA4, stronger effect = lower value 1.02 | S. cerevisiae deletion strains, locus YNL307C, strain MCK1, stronger effect = lower value 1.03 | S. cerevisiae deletion strains, locus YNL322C, strain KRE1 (second series), stronger effect = lower value 1 | S. cerevisiae deletion strains, locus YNL322C, strain KRE1, stronger effect = lower value 1 | S. cerevisiae deletion strains, locus YNR049C, strain mso1, stronger effect = lower value 0.996 | S. cerevisiae deletion strains, locus YNR052C, strain pop2, stronger effect = lower value 1.01 | S. cerevisiae deletion strains, locus YOL006C, strain TOP1, stronger effect = lower value 1.03 | S. cerevisiae deletion strains, locus YOL012C, strain htz1 0.875 | S. cerevisiae deletion strains, locus YOL147C, strain pex11, stronger effect = lower value 1 | S. cerevisiae deletion strains, locus YOR001W, strain rrp6, stronger effect = lower value 1.02 | S. cerevisiae deletion strains, locus YOR061W, strain CKA2, stronger effect = lower value 1.01 | S. cerevisiae deletion strains, locus YOR069W, strain VPS5, stronger effect = lower value 0.992 | S. cerevisiae deletion strains, locus YOR070C, strain gyp1, stronger effect = lower value 0.997 | S. cerevisiae deletion strains, locus YOR080W, strain dia2, stronger effect = lower value 1.01 | S. cerevisiae deletion strains, locus YOR083W, strain WHI5, stronger effect = lower value 1 | S. cerevisiae deletion strains, locus YOR106W, strain vam3, stronger effect = lower value 1.03 | S. cerevisiae deletion strains, locus YOR136W, strain idh2, stronger effect = lower value 1.02 | S. cerevisiae deletion strains, locus YOR144C, strain elg1, stronger effect = lower value 1.02 | S. cerevisiae deletion strains, locus YOR184W, strain ser1, stronger effect = lower value 1.03 | S. cerevisiae deletion strains, locus YOR231W, strain MKK1, stronger effect = lower value 1.03 | S. cerevisiae deletion strains, locus YOR265W, strain rbl2, stronger effect = lower value 1.02 | S. cerevisiae deletion strains, locus YOR270C, strain vph1, stronger effect = lower value 0.991 | S. cerevisiae deletion strains, locus YOR290C, strain snf2, stronger effect = lower value 0.99 | S. cerevisiae deletion strains, locus YOR316C, strain cot1, stronger effect = lower value 1.01 | S. cerevisiae deletion strains, locus YPL051W, strain arl3, stronger effect = lower value 0.997 | S. cerevisiae deletion strains, locus YPL055C, strain LGE1, stronger effect = lower value 0.999 | S. cerevisiae deletion strains, locus YPL078C, strain atp4, stronger effect = lower value 1.02 | S. cerevisiae deletion strains, locus YPL106C, strain sse1, stronger effect = lower value 0.988 | S. cerevisiae deletion strains, locus YPL240C, strain hsp82, stronger effect = lower value 1.02 | S. cerevisiae deletion strains, locus YPL241C, strain CIN2, stronger effect = lower value 0.995 | S. cerevisiae deletion strains, locus YPL256C, strain CLN2, stronger effect = lower value 1.01 | S. cerevisiae deletion strains, locus YPR119W, strain clb2, stronger effect = lower value 1.01 | S. cerevisiae deletion strains, locus YPR141C, strain kar3, stronger effect = lower value 1.01 | S. cerevisiae deletion strains, locus YPR163C, strain tif3, stronger effect = lower value 1.02 | S. cerevisiae deletion strains, locus YPR167C, strain met16, stronger effect = lower value 1.02 | S. cerevisiae deletion strains, strain wtn01, stronger effect = lower value 1.03 | S. cerevisiae strains, strain wild type, stronger effect = lower value 0.98
